In all, about 270,000 compounds went through this assay and about 410 (0.15%) were called active. This is one part of a sample in which actives are shown more often than they occur. No stated cut-off is given here; in the data, active means activation above about 40%; inactive means the rest, inconclusive results apart.
Test system: Aedes aegypti neuropeptide Y-like receptor 7 (NPYLR7)
Experiment: agonists of mosquito NPYLR7 receptor, primary screen, cell-based, Aedes aegypti, calcium fluorescence, mosquito biting behavior (AID 1259423);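 further: 0% = vehicle and 100% = reference agonist at the receptor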
Conditions: HEK293T NPYLR7/Galpha15, GCaMP6s calcium fluorescence, at 10 µM, stronger effect = higher value
[1] = measured here: Max-Min RFU normalised activation

Structure (SMILES) | activation | activation [1] [%]
COc1cc(C=C2SC(=S)NC2=O)cc(Br)c1O | 668% (active) | 942
N#CC1C(=N)SC(=N)C(C#N)C1c1cccc(O)c1 (stereo not given) | 51% (active) | 53
CC(C)N(CC1CCC(=O)N1)C(=O)c1cc(Cl)c[nH]c1=O (stereo not given) | -1.21% (inactive) | -6.03
Brc1ccc2nc(-c3ccccc3)c(NC3CCCCC3)n2c1 | -4.85% (inactive) | 5.22
CCn1c(C2CCN(CCC3=C(C)CCCC3(C)C)CC2)nn(C)c1=O | 14.4% (inactive) | 4.06
O=C(O)C1CC2CCCC(C1)C2=O (stereo not given) | 2.14% (inactive) | 1.09
Cn1nc(C(F)(F)F)cc1C(=O)N1CCCC(O)(CO)CC1 (stereo not given) | 3.25% (inactive) | 1.85
Cc1cc(S(=O)(=O)C(CNC(=O)CC(C)(C)C)c2cccs2)ccc1F (stereo not given) | 5.15% (inactive) | 2.88
Cc1c(-c2ccccc2)c(=O)oc2c3c(ccc12)OCN(Cc1cccnc1)C3 | -8.96% (inactive) | -15.9
Cc1ccc(CN(CCN2CCOCC2)CC(O)c2ccccc2)s1 (stereo not given) | 1.67% (inactive) | 15.8
CCOC(=O)Nc1cc(=O)c2cc(C)ccc2o1 | 0.463% (inactive) | -6.18
O=S(=O)(Cc1ccc(F)cc1)NCc1ccccc1OC(F)F | 1.17% (inactive) | 1.23
CCC1CCCCN1C(=O)CSc1c(C)[nH]c2ccccc12 (stereo not given) | -1.59% (inactive) | -2.64
CC(C)(Oc1ccc(Cl)cc1)C(=O)Nn1cnc2c(cnn2-c2ccccc2)c1=O | 2.94% (inactive) | -1.1
Cc1nc2c(=O)n(CC(=O)Nc3ccc(F)cc3)nc(-c3ccc(F)cc3)c2s1 | -3.19% (inactive) | -5.39
